PubChem BioAssay (NCI)
About 83,000 compounds went through this panel and 20% of them were active in at least one assay; those are over-represented in the sample as a whole.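 Compound tested at a single concentration for 48 hours in 96-well plates; a percent growth value below 10 was scored as active.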 A number with no mark means an inactive call. Active and inactive are the calls of the source.

System: HL-60(TB) leukemia
Assay: NCI-60 one-dose screen, 48 h (100 = growth as untreated, 0 = no growth, -100 = all killed)
Settings: 10 µM unless noted

Compound | growth
O=C(NNc1nc2cc(F)ccc2n2c(CN3CCCC3)ccc12)c1cnccn1 | -30.9% (active)
O=S(=O)(Nc1ccc(-c2nc(-c3cccc(O)c3)c(-c3ccnc(Br)c3)[nH]2)cc1)c1ccccc1 | -9.12% (active)
O=C(NCCNc1cc(-c2cn(-c3ccccc3)nc2-c2cccc(O)c2)ccn1)Nc1cc(C(F)(F)F)cc(C(F)(F)F)c1 | 97%
COc1ccc(C(=O)Nc2ncc(Cc3ccccc3Cl)s2)cc1 | -1.93% (active)
C#C[C@]1(O)CC[C@H]2[C@@H]3CC=C4c5sc(Nc6cc(OC)ccc6OC)nc5CC[C@]4(C)[C@H]3CC[C@@]21C | -5.2% (active)
O=C(CSc1nc2ccccc2c(=O)n1-c1ccccc1)N/N=C/c1ccc(Oc2ccc(Cl)cc2)cc1 | 106%
N/C(=N\C(N)=N\c1nc2ccccc2s1)c1cccc(F)c1 | 83% [5 µM]
Cc1cc(NS(=O)(=O)c2ccc(-c3cnc(C4CC4)o3)cc2)ccc1I | 1.38% (active)
CC(C)(C)n1cc(-c2ccnc(NCCCNS(=O)(=O)c3cccc(F)c3)n2)c(-c2ccc(Cl)c(O)c2)n1 | 128%
Cn1ccnc1C(=O)/C=C/c1ccc(NC(=O)Nc2ccc(F)cc2)cc1 | 7.58% (active)
CC[C@@](C)(NC(=O)C(C)(C)NC(=O)[C@@H](NC(=O)[C@@H]1CCCN1C(=O)C(C)(C)NC(=O)[C@H](CC(C)C)NC(=O)CNC(=O)C(C)(C)NC(=O)[C@@H](NC(=O)C(C)(C)NC(=O)[C@H](CCC(N)=O)NC(=O)[C@H](C)NC(=O)C(C)(C)NC(=O)[C@H](C)NC(=O)C(C)(C)NC(=O)[C@@H]1CCCN1C(=O)C(C)(C)NC(C)=O)C(C)C)C(C)C)C(=O)N[C@@H](CCC(N)=O)C(=O)N[C@@H](CCC(N)=O)C(=O)N[C@H](CO)Cc1ccccc1 | -50.8% [4.25 µM] (active)
COc1ccc(/C=N/Nc2nc(Nc3ccccc3)nc(Nc3ccc(S(N)(=O)=O)cc3)n2)cc1 | 83.8%
Cc1cc(=O)oc2cc(OCCCOc3ccc(/C=C/C(=O)Nc4ccc(Br)cc4)cc3)ccc12 | 95.8%
N#Cc1cnc2ccc(-c3cnc(N)nc3)cc2c1N1CCc2cc(F)c(Cl)cc21 | -11.7% (active)
CCn1c(SCC(=O)Nc2cccc(C(=O)/C=C/c3ccccc3Cl)c2)nc2ccccc2c1=O | 107%
COc1ccc(-c2csc(N/N=C/c3c(-c4ccc(S(C)(=O)=O)cc4)nc4ccccn34)n2)cc1 | 103%
COc1ccc(NC(=O)CSc2nnc(-c3ccc4nc(-c5ccc(OC)c(OC)c5)[nH]c4c3)o2)cc1OC | 111%
CCO/C=N/C1=C(C#N)C(c2ccc(F)cc2)c2sc3c(CC)cccc3c2O1 (configuration not stated) | -19.1% (active)
CCOc1ccc(C(=O)Nc2ncc(Cc3ccc(F)cc3)s2)cc1 | 1.55% (active)
COc1cc2nc(-c3ccc(C(F)(F)F)cc3)cc(OCCCNCC3CCCO3)c2cc1OC (configuration not stated) | 11.9%
COc1ccc(CNS(=O)(=O)/N=C2\NC(=O)NC2=C(Cl)Cl)cc1 | -11.1% (active)
Nc1cc(-c2c[nH]c3ccc(F)cc23)nc2cc(-c3c[nH]c4ccc(F)cc34)nn12 | -37.6% (active)
O=C(CSc1nc2ccccc2c(=O)n1CCc1ccccc1)Nc1ccc(S(=O)(=O)Nc2ccc(Cl)nn2)cc1 | 132%

Compound | growth
C[C@H](Nc1ncnc2ccc(-c3cnc(Cl)c(NS(C)(=O)=O)c3)cc12)c1ccccc1 | -17.6% (active)
C#CCN(C)CCCOc1ccc(NC(=O)CCCCCCCCC(=O)NO)cc1Cl | 28.6%
CNC(=O)c1cc(Oc2ccc3nc(NC(=O)c4cccc(OC(F)(F)F)c4)sc3c2)ccn1 | 67.5%
NC(N)=NS(=O)(=O)c1ccc(N=NC2C(=O)NN(c3ccccc3)C2=O)cc1 (configuration not stated) | 107%
CN1CCN(c2nc(-c3csc(-c4ccccc4)n3)cc3ccccc23)CC1 | 6.57% (active)
Cc1ccc(NC(=O)c2ccc(CN3CCN(C)CC3)c(I)c2)cc1Oc1ccc(-c2[nH]nc3ncnc(N)c23)cc1 | 118%
COc1ccc(-c2cc(-c3cccc4ccccc34)n3c(n2)nc2ccccc23)cc1 | -0.785% (active)
COc1c(N2CC3CCCNC3C2)c(F)cc2c(=O)c(C(=O)N/N=C/c3ccc(F)cc3)cn(C3CC3)c12 (configuration not stated) | 72.8%
C=C(C=O)[C@@H]1CC[C@]2(C(=O)O)CC[C@]3(C)C(CC[C@@H]4[C@@](C)(CCC#N)[C@H](C(=C)C=O)CC[C@]43C)[C@@H]12 (some centres not stated) | 2.63% (active)
O=C(CCCCCC/C=C\c1csc(Br)n1)NO | 78.5%
O=C1CSC(=O)N1Cc1cc2ccccc2nc1Cl | 101%
Cn1c(SCC(=O)c2ccco2)nc2ccccc2c1=O | 98.3%
O=C(Cn1cc[n+](CC(=O)c2ccc(-c3ccccc3)cc2)c1)Nc1cccc2cccnc12 | 14.5%
CC(C)(O)c1cncc(-c2ccc3ncc(C#N)c(N4CCc5cc(F)c(Cl)cc54)c3c2)c1 | 11.5%
O=S(=O)(Nc1cccc2ccccc12)c1ccc(-c2cnc(C3CC3)o2)cc1 | -16.2% (active)
Oc1ccc(CSc2nnc(-c3ccc(Cl)cc3)o2)c2cccnc12 | 12.6%
O=C1Nc2cc(Cl)ccc2/C1=C\c1ccc(OCc2ccc([N+](=O)[O-])cc2)cc1 | 96.9%
CCC/C=C/C=C/C(=O)N[C@@H](Cc1cc(F)cc(F)c1)C(=O)N[C@@H]1C(=O)N2CCC[C@H]2C(=O)N2CCCC[C@H]2C(=O)N[C@@H](C)C(=O)N2C[C@H](C)C[C@H]2C(=O)O[C@H]1C | 3.76% (active)
CC(=O)Nc1ccc(C)c(Nc2cc(-c3ccc(-n4cccn4)cc3)[nH]n2)c1 | 12.8%
Cn1cc2c(c1)-c1c(sc3nc(-c4ccc(NC(=O)Nc5cc(C(C)(C)C)on5)cc4)cn13)CC2 | 12.4%
O=C1/C(=C/C=C/c2ccco2)SC(=S)N1C1CCCCC1 | 69.4%
COc1cc(/C=C/C(=O)c2ccc(C(F)(F)F)cc2)ccc1Oc1nc(NCCO)nc(N2CCOCC2)n1 | 53.4%
COc1ccc(C2C(C#N)=C(N)Oc3c2sc2ccc(C)cc32)cc1 (configuration not stated) | 12.5%

Compound | growth
COc1cc(/C=C2\C(=O)Nc3ccccc32)ccc1OCc1ccc(F)cc1 | 115%
O=C1[C@H]2Cc3c([nH]c4ccccc34)[C@@H](c3c(Cl)cccc3Cl)N2C(=O)CN1C1CCN(Cc2ccccc2)CC1 | 65.7%
COc1cc2oc(-c3cccc(NC(=O)[C@@H](N)C(C)C)c3)cc(=O)c2c(OC)c1OC | 105%
N/C(=N\C(N)=N\c1nc2ccccc2s1)c1ccc2ccccc2c1 | 99.8%
CC[C@]12CC(C(=O)OC)=C3Nc4ccccc4[C@@]34CCN(C14)[C@@H]1c3cc4c(cc3O[C@@H]1[C@H]2O)NC1=C(C(=O)OC)C[C@@]2(CC)C3N(CC[C@@]143)C[C@H]1O[C@H]12 (some centres not stated) | -1.14% (active)
CCCCCCNC(=O)Oc1ccc(/C(=C(/C)c2ccc(Cl)cc2)c2ccc(OCCN3CCCCCC3)cc2)cc1 | 32.4%
CCOC(=O)c1c(N)c(C#N)cn1-c1cc(OC)c(OC)c(OC)c1 | 96.1%
O=C(/C=C/c1ccc(Cl)c(Cl)c1)Nc1ncc(Cc2ccc(Cl)c(Cl)c2)s1 | 48.2%
Cc1ccc2c(n1)C(=O)C(Cl)=C(Nc1ccc(C)c(C)c1)C2=O | 58.4%
O=S(=O)(NC1CC2CCC1C2)c1ccc2c(c1)C(=NO)c1cc(S(=O)(=O)NC3CC4CCC3C4)ccc1-2 (configuration not stated) | -29.7% (active)
Cn1c2ccccc2c2c3c(c4c5ccc(Br)cc5oc4c21)C(=O)N(O)C3=O | 73%
CC(C)NC(=O)c1cc(-c2ccc(NC(=O)Nc3ccc(F)c(C(F)(F)F)c3)cc2)nc2cccnc12 | 109%
COc1ccc(NC(=O)[C@H](C)NC(=O)OC(C)(C)C)cc1C(=O)Nc1cccc(-c2cc(=O)c3c(OC)c(OC)c(OC)cc3o2)c1 | 2.88% (active)
COc1cc(-c2ccc3ncnc(NC(C)c4ccccc4)c3c2)cnc1OC (configuration not stated) | 43.2%
CN1CCN(Cc2ccc(/C=N/Nc3ccnc4cc(Cl)ccc34)cc2)CC1 | 72.4%
C=C(C)[C@@H]1CC[C@]2(C(=O)O)CC[C@]3(C)[C@H](CC[C@@H]4[C@@]5(C)C/C(=C/c6ccccn6)C(=O)C(C)(C)[C@@H]5CC[C@]43C)[C@@H]12 | 15.3%
CCCCCCNC(=O)Oc1ccc(/C(=C(/C)c2ccccc2)c2ccc(OCCN3CCCCCC3)cc2)cc1 | -39.6% (active)
Cc1ccc2c(n1)C(=O)C(Cl)=C(Nc1ccc(C(F)(F)F)cc1)C2=O | 35.8%
COC(=O)c1ccc(NC2=C(Cl)C(=O)C(C)=C(C)C2=O)cc1 | 41.3%
CS(=O)(=O)c1ccc(/C(=N/N=C(N)N)c2ccc(Cl)cc2)cc1 | 80%
CC(=O)NC(C)(C)C(=O)N1CCC[C@H]1C(=O)NC(C)(C)C(=O)N[C@@H](C)C(=O)NC(C)(C)C(=O)NC(C)(C)C(=O)N[C@@H](CCC(N)=O)C(=O)NC(C)(C)C(=O)N[C@H](C(=O)NC(C)(C)C(=O)NCC(=O)N[C@@H](CC(C)C)C(=O)NC(C)(C)C(=O)N1CCC[C@H]1C(=O)N[C@H](C(=O)NC(C)(C)C(=O)NC(C)(C)C(=O)N[C@@H](CCC(N)=O)C(=O)N[C@@H](CCC(N)=O)C(=O)N[C@H](CO)Cc1ccccc1)C(C)C)C(C)C | 7.73% [4.25 µM] (active)
